# MCF10A rereplic – A quantitative high throughput screen for small molecules that induce DNA re-replication in MCF 10a normal breast cells; hit rate 2.9% among 350,000; Potency, µM (series often up to 46.1 µM), for inactives: top-dose activity, positive = re-replication, actives largely listed as activators; MCF 10A DNA re-replication, Hoechst nuclear intensity, 48 h; AID 624296, 2012; also: potency is read from the fitted curve at half-maximal effect; % of control where 0% means no effect; nearly all actives have a fitted effect of over 50% in size
# BCR signal inh – qHTS Assay to Find Inhibitors of Chronic Active B-Cell Receptor Signaling. Potency, µM (highest dose often 46.1 µM), for the others: top-dose activity change, negative = inhibition, most hits filed as inhibitors. ABC-DLBCL IkBa-CBG/CBR reporter, luminescence ratio, 4 h. hit rate 0.05% among 340,000; active = well fitted inhibition curve with a large enough effect in the signal ratio, with a control signal flat, not every such curve was filed as active; inconclusive = small, poorly fitted or top-dose-only effect, or effect the other way, or a change in a side signal; the % refers to the signal ratio;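 also: potency is read from the fitted curve at half-maximal effect; plate controls were basal doxycycline-induced cells for no effect and cells given 10 µM MG132 for full effect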
#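 TMD8 human ABC-DLBCL cells with doxycycline-inducible IκBα–green luciferase fusion and unfused red luciferase, in 0.5% FBS medium; compounds up to 46 uM, 4 h at 37C. Green/red luminescence ratio, filter-overlap corrected, fitted to concentration-response curves.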
# RORg inh – qHTS for inhibitors of ROR gamma transcriptional activity; Nuclear receptor ROR-gamma (Mus musculus), P51450; Drosophila S2 Gal4-RORgamma UAS-luciferase reporter, 20 h; Potency, µM (top dose mostly 53.6 µM), for inactives: at the highest dose activity change, negative = inhibition, most hits filed as inhibitors; hit rate 5.4% among 310,000; AID 2551, 2010; also: potency is read from the fitted curve at half-maximal effect; % is scaled to controls: 0 for no effect and ±100 for the full control effect; nearly all actives have a fitted effect of over 60% in size
# Target sequence (P51450 whole entry, looked up, the tested form may be a part): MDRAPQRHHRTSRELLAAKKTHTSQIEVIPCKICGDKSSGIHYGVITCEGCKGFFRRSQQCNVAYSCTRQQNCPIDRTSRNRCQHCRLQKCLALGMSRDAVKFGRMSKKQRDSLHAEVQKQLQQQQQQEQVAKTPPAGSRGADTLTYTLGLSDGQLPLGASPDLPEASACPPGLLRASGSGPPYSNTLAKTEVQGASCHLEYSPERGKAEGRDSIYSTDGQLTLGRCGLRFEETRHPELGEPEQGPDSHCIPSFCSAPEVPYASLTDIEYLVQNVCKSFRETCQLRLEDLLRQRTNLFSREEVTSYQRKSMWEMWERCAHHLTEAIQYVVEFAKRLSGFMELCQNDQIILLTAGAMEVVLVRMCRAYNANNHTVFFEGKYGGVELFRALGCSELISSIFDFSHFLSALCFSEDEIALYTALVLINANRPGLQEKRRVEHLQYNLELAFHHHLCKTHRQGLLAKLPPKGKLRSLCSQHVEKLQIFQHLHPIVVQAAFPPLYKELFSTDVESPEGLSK
#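 Compounds are pin-transferred onto Drosophila Schneider cells expressing a copper-inducible Gal4–ROR gamma transactivation domain fusion. After 1 hr, copper sulfate is added to 700 uM final; luciferase is read 20 hr later.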
# Giardia kill – Small Molecules that selectively kill Giardia lamblia: qHTS; Giardia lamblia trophozoite viability; activity change, % at 7.66 µM, hits read low; hit rate 0.15% among 340,000; in the data active = activity change below about -80%; inconclusive = between about -30% and that limit;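 also: parasites exposed to compound for two days anaerobically before the ATP read; % is scaled to controls: 0 for no effect and ±100 for the full control effect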
#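 ATP-content bioluminescence gauges trophozoite survival. Cells (100/well) receive compound and incubate anaerobically for 48 hrs at 37 deg C; detection reagent follows for 15-30 min at room temperature.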
# VP16 counter – VP16 counterscreen qHTS for inhibitors of ROR gamma transcriptional activity | Potency, µM (doses to about 53.6 µM), without a hit: top-dose activity, negative = inhibition, actives largely listed as inhibitors | Drosophila S2 Gal4-VP16 UAS-luciferase, luminescence, 20 h | hit rate 3.5% among 310,000;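 also: Gal4-VP16 expression switched on by copper sulfate through the metallothionein promoter; potency is read from the fitted curve at half-maximal effect; % is scaled to controls: 0 for no effect and ±100 for the full control effect; nearly all actives have a fitted effect of over 50% in size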
# SW480 rereplic – A quantitative high throughput screen for small molecules that induce DNA re-replication in SW480 colon adenocarcinoma cells | AID 624297, 2012 | Potency, µM (highest dose often 46.1 µM), inactives show top-dose re-replication activation, actives largely listed as activators | hit rate 1.8% among 340,000 | SW480 DNA re-replication, Hoechst DNA content imaging, 48 h; also: potency is read from the fitted curve at half-maximal effect; % of control where 0% means no effect; nearly all actives have a fitted effect of over 55% in size
#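 First, 250 cells per well were seeded. Next, compound or vehicle (23 nL) was pinned in, plates sat 48 hr at 37 C. Finally Hoechst was added for 40 min before fluorescence scanning.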
# Numbers without * were called inactive; ? = inconclusive; / = no result shown; [ ] = remark or other dose. Sampled rows, rich in hits. Any-hit rate of the full collection: about 8.3%. Unless noted, calls follow the shape of the dose curve; as a rule, active = well fitted curve in the direction sought with a large enough effect; inconclusive = small, poorly fitted or top-dose-only effect, or another doubt; inactive = no such curve, though single readings can be large; an effect the other way counts as inactive or inconclusive.
SMILES,MCF10A rereplic,BCR signal inh,RORg inh,Giardia kill,VP16 counter,SW480 rereplic
O=c1c2ccccc2c(C=Nc2ccc(O)cc2)c(O)n1Cc1ccccc1,?,-2%,37%,-3,16%,21µM*
Clc1ccccc1CN1CCN(c2ccccc2)CC1,?,14%,-13%,-13,1%,?
CCC1(Oc2ccccc2)C(=O)NC(=O)NC1=O,-18%,/,/,9,/,0%
CSc1cccc(NS(=O)(=O)c2ccc3c(c2)oc(=O)n3C)c1,-2%,?,0%,-22,-11%,3%
Nc1ccc(N2CCN(Cc3ccccc3Cl)CC2)c(Cl)c1,21µM*,10%,-17%,-3,0%,2%
O=C(O)c1ccc(/C=C/C(=O)c2ccc3c(c2)OCCCO3)cc1,?,?,5µM*,?,10µM*,21µM*
Cc1ccccc1Cn1cnc2c(oc3ccccc32)c1=O,?,?,4µM*,-16,26%,1%
C/C(O)=C(/C#N)C(=O)Nc1cc(Br)ccc1Br,/,/,9%,/,2%,/
CC(C)CNC(=O)C(=O)N/N=C/c1cccs1,-4%,?,-45%,-11,2%,-5%
COc1ccc(Cn2c(O)c(/C=N/NC(=O)c3ccccc3O)c(=O)[nH]c2=O)cc1,4.6µM*,?,?,0,?,-3%
Cc1cc(C(=O)Nc2ccc(CC(=O)O)cc2)c(C)o1,1%,5%,11µM*,-26,?,-3%
O=[N+]([O-])c1cccc(O)c1,-5%,-9%,30%,-4,-15%,-4%
CN=C=S,/,/,-18%,/,-8%,/
C=C1[C@@H](O)C2C=CC[C@H](C)C(=O)[C@@](C)(O)C=C[C@@H](OC(C)=O)[C@@]23C(=O)N[C@H](Cc2ccccc2)[C@@H]3[C@@H]1C (stereo not given in full),/,/,?,/,10%,/
O=C(Nc1nccs1)C(Cl)(Cl)Cl,-15%,0%,?,12,?,-5%
CC(C)c1ccc(N2C(=O)NC(=O)/C(=C\C=C\c3ccco3)C2=O)cc1,3.7µM*,14%,?,1,4.5µM*,21µM*
Nc1c(C(=O)NCc2ccco2)c2nc3ccccc3nc2n1CCN1CCOCC1,16µM*,?,-45%,7,4%,5.2µM*
C=C(C=O)CC1CC(O)[C@]2(C)OC3CC4OC5C[C@]6(C)O[C@]7(C)CCC8OC9C[C@]%10(C)OC%11C(C)=CC(=O)OC%11CC%10OC9C[C@@H](C)C8OC7CC6O[C@]5(C)CC5OC5C4OC3CC2O1 (stereo not given in full),4.6µM*,-8%,-27%,10,-2%,5.8µM*
Oc1ccc(/C=N/NP(=S)(c2ccccc2)c2ccccc2)c(O)c1O,13%,20%,-37%,-3,-1%,-8%
CCN(CC)c1ccccc1,?,1%,15%,-13,8%,?
C/C1=C\[C@@H](C)C/C=C/[C@H]2[C@@H]3O[C@]3(C)[C@@H](C)[C@H]3[C@H](Cc4c[nH]c5ccccc45)NC(=O)[C@]32C(=O)/C=C/C(=O)[C@@H]1O,0.73µM*,?,5.6µM*,-20,11µM*,1.2µM*
ClC(Cl)=C(Cl)Cl,/,/,-36%,/,1%,/
C=C(C)Cn1c(-c2cccc([N+](=O)[O-])c2)n[nH]c1=S,-4%,4%,7.1µM*,-1,-7%[10 µM],-6%
CC[C@@]1(O)C(=O)OCc2c1cc1n(c2=O)Cc2cc3ccccc3nc2-1,/,?,0.056µM*,-19,?,/
CN=C=O,/,/,7%,/,-4%,/
O=C(O)Cc1cccnc1C(=O)O,/,/,-7%,/,-7%,/
CCOc1cc(OP(=S)(OC)OC)nc(CC)n1,/,/,18%,/,-6%,/

# Screening results from PubChem.
